According to PubChem BioAssay (Tox21):
Active and inactive are the calls of the source. Where a call stands in place of a potency, no number is given. Calls follow the shape of the full dose curve.

Target: Gonadotropin-releasing hormone receptor (Homo sapiens) (UniProt P30968)
Assay: Human gonadotropin-releasing hormone receptor (GnRHR) small molecule agonists, calcium flux assay in GnRHR-HEK293 cells (AID 1920063); also: nearly all actives have a fitted effect of over 35% in size
Procedure, shortened: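 HEK293 cells stably expressing human GnRHR were plated 18 h at 37 °C, loaded with calcium dye 1 h at 37 °C, then given compound in agonist mode; fluorescence (Ex/Em 480/540) read kinetically for 3 min at 1 s intervals.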
Potency is read from the fitted curve at half-maximal effect.

Sequence of Gonadotropin-releasing hormone receptor (Homo sapiens) (P30968 whole entry, looked up): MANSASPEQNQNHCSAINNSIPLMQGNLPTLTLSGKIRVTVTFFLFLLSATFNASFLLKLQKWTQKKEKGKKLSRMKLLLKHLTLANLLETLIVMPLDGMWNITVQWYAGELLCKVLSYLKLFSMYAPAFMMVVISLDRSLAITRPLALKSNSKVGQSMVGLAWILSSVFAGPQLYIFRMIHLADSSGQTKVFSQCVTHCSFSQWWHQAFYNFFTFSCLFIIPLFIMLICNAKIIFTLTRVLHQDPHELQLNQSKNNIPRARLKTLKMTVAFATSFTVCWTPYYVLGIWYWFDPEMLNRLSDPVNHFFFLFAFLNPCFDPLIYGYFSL

SMILES	Potency
CC(C)S	inactive
O=[N+]([O-])c1ccc(F)cc1F	inactive
Oc1c(Cl)ccc(Cl)c1Cl	inactive
OCC(CO)(CBr)CBr	inactive
CC(C)(C)OCC1CO1 (stereo not drawn)	inactive
N[C@H](Cc1c[nH]c2ccccc12)C(=O)O	inactive
CC(C)=C1CC[C@@H](C)CC1=O	inactive
COc1ccc(-c2coc3cc(O)cc(O)c3c2=O)cc1	inactive
NC(=O)NNc1ccccc1	inactive
O=c1n(CCCN2CCN(c3cccc(Cl)c3)CC2)nc2ccccn12	inactive
CCCOCCO	inactive
O=C(Nc1ccc([N+](=O)[O-])cc1)Nc1ccc([N+](=O)[O-])cc1 (tested in a mixture with another compound)	inactive
CC(C)(C)C1CCCCC1O (stereo not drawn)	inactive
O=C(c1ccc(Cl)cc1)c1ccc(Cl)cc1	inactive
NCCOCCN	inactive
COC(=O)OC	inactive
O=C1OC(=O)c2ccc3c4c(ccc1c24)C(=O)OC3=O	inactive
CC(C)CC(O)Cc1ccccc1 (stereo not drawn)	inactive
O=C(OCCOCCO)c1ccccc1Nc1cccc(C(F)(F)F)c1	inactive
CC(C)CC(C)(O)C#CC(C)(O)CC(C)C (stereo not drawn)	inactive
CN(C)N=Nc1ccccc1	inactive
COC(=O)c1cc(Cl)ccc1OC	inactive
C1=C\CC/C=C\CC/C=C\CC/1	inactive
CCC(CO)(CO)CO	inactive
O=S(=O)(O)CCS	inactive
COc1cccc2c1C(=O)c1c(O)c3c(c(O)c1C2=O)C[C@@](O)(C(C)=O)C[C@@H]3O[C@H]1C[C@H](N)[C@H](O)[C@H](C)O1	34.9 µM (active)
CC(C)(C)NC[C@H](O)COc1nsnc1N1CCOCC1	inactive
Cc1ccc2n[nH]nc2c1	inactive
